Bioassay records (PubChem)
tim10-1 inh: inhibits growth of tim10-1 mutant yeast. S. cerevisiae tim10-1 ts strain growth, BacTiter-Glo, 24 h. actives 2.2% (n = 330,000). inhibition, % at 20 µM. AID 463190;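 active = inhibition of at least 40%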;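 also: mutant grown at 25 °C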
TIM10 inh: TIM10 yeast growth inhibition | inhibition, % at 10 µM | AID 463195 | actives 1.4% (n = 330,000) | S. cerevisiae TIM10 strain growth, BacTiter-Glo luminescence, 24 h;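 active = inhibition of 40% or more at the single tested concentration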;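 also: wild-type TIM10 isogenic control strain grown at permissive 25 °C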
NALP1 yeast inh: blocks the NALP1 inflammasome reconstituted in yeast; S. cerevisiae NALP1/ASC/caspase-1 growth, X-gal OD620, 72 h; inhibition, % at 10 µM; actives 0.61% (n = 280,000); in the data active = inhibition mostly above about 24%, no sharp cut-off; inactive = mostly below about 32%
NLRP3 yeast inh: NALP3 inhibition in yeast | AID 2825 | Yeast reconstituted NLRP3/ASC/caspase-1, beta-gal luminescence, 24 h | actives 0.39% (n = 330,000) | inhibition, % at 10 µM;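 active = inhibition of 50% or more; inactive = inhibition below 50%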
tim23-1 inh: growth inhibitors of tim23-1 mutant yeast. inhibition, % at 20 µM. actives 1.3% (n = 330,000). S. cerevisiae tim23-1 growth, BacTiter-Glo luminescence, 24 h;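 active = growth inhibition of the mutant yeast at or above 50%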;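 also: temperature-sensitive mutant grown at 25 °C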
NALP3 yeast conf: NALP3 inhibition confirmation in yeast; shares compounds with NLRP3 yeast inh; yeast expressing human NALP3, luminescence; inhibition, % at 10 µM; actives 81% (n = 1,300); AID 435006; in the data active = inhibition above about 48%
Casp1 ASC ctr: active in yeast caspase-1-ASC counter-screen for NALP3 inhibitors; shares compounds with NLRP3 yeast inh; actives 66% (n = 1,000); inhibition, % at 10 µM; yeast expressing Caspase-1-ASC, luminescence counter screen
NALP3 yeast rt: retest-confirmed inhibitor of NALP3 in yeast | shares compounds with NLRP3 yeast inh | yeast expressing human NALP3, luminescence read-out | inhibition, % at 10 µM | actives 53% (n = 1,000) | AID 488794
tim10-1 confirm: confirmation of tim10-1 mutant yeast growth inhibitors; shares compounds with tim10-1 inh; S. cerevisiae tim10-1 ts strain growth, BacTiter-Glo, 24 h; inhibition, % at 20 µM; actives 56% (n = 7,400); AID 463213;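 active = inhibition of yeast growth at or above a set limit in either of two repeat tests at 20 µM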;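 also: tim10-1 mutant grown at permissive 25 °C to find synthetic lethal compounds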
TIM10 conf: confirmation of TIM10 yeast growth inhibitors; shares compounds with TIM10 inh; S. cerevisiae tim10 strain growth, BacTiter-Glo luminescence, 24 h; inhibition, % at 10 µM; actives 63% (n = 4,600); AID 463215;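 active = inhibition of yeast growth at or above a set limit in either of two replicates at 10 µM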; also: this counterscreen used the strain with wild-type TIM10
tim23-1 conf: tim23-1 yeast growth inhibition, confirmed; shares compounds with tim23-1 inh; S. cerevisiae tim23-1 growth, BacTiter-Glo luminescence, 24 h; inhibition, % at 20 µM; actives 83% (n = 4,400); AID 463218;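 active = inhibition above about 39% in either of two replicate wells at 20 µM, limit read from the data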;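 also: temperature-sensitive tim23-1 mutant grown at 25 °C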
Of the large screens only hits and unclear results are named; the others gave an inactive call (follow-up assays come after a bar, where shown); ! = not active in a repeat. In the library only some 4% were active in any assay of this set; here they are far more common. Rule as the data show it, unless noted: active = inhibition above about 50%; inactive = the rest.

CC(=O)Nc1ccc(SCC(=O)c2cc(C)ccc2C)cc1	none
COc1ccc(NC2CCCN(C(=O)c3cc(CC(C)C)nc(N)n3)C2)cc1 (centres undefined)	none
CCSc1nsc(NC(=O)Nc2cccc(F)c2)n1	tim10-1 inh 61.2, TIM10 inh 68.6, NLRP3 yeast inh 50.2, tim23-1 inh 77.6 | NALP3 yeast conf 77.5 | Casp1 ASC ctr inactive | NALP3 yeast rt 85.2 | tim10-1 confirm 71.8 | TIM10 conf 60.2 | tim23-1 conf 83.8
CC1CCN(S(=O)(=O)c2ccc3c(c2)CCN3C(=O)C2CCC2)CC1	none
CCCCOc1ccccc1C1NC(=O)CCC1[N+](=O)[O-] (centres undefined)	none
COc1ccc(CCNC(=O)c2cccc(-n3cnnn3)c2)cc1	none (no result: NALP1 yeast inh)
CC(C)c1ccc(NC2CCCN(C(=O)CSc3nncn3C)C2)cc1 (centres undefined)	none
Cc1oc(=O)c(NC(=O)c2ccccc2)cc1C(N)=O	none
Clc1cncc(Cl)c1N/N=C/c1ccncc1	NLRP3 yeast inh 64.9, tim23-1 inh 54.2 | NALP3 yeast conf inactive | tim23-1 conf inactive
CCCn1nnc(NC(=O)c2sc3ccccc3c2Cl)n1	NLRP3 yeast inh 50.7, tim23-1 inh 52.5 | NALP3 yeast conf 54.5 | Casp1 ASC ctr inactive | NALP3 yeast rt inactive | tim23-1 conf 42.0
Cc1ccc(-c2csc(NC(=O)c3ccc(F)cc3)c2C(=O)O)cc1	tim10-1 inh 81.2, TIM10 inh 82.3, NLRP3 yeast inh 83.5, tim23-1 inh 77.2 | NALP3 yeast conf 90.6 | Casp1 ASC ctr 91.7 | NALP3 yeast rt inactive | tim10-1 confirm 81.7 | TIM10 conf 94.2 | tim23-1 conf 88.4
Cc1ccc2nc(NCCCO)nc(-c3ccccc3)c2c1	none
CCCc1nc2nc(C)c(NS(=O)(=O)c3ccc([N+](=O)[O-])cc3)c(=O)n2[nH]1	none
O=C(Nc1scc(-c2ccccc2)c1C(=O)O)c1ccc(F)cc1	tim10-1 inh 67.0, TIM10 inh 60.3, NLRP3 yeast inh 60.7, tim23-1 inh 84.8 | NALP3 yeast conf 73.5 | Casp1 ASC ctr inactive | NALP3 yeast rt 60.5 | tim10-1 confirm 71.8 | TIM10 conf 45.4 | tim23-1 conf 86.5
O=C(CCn1ccc2cc(S(=O)(=O)N3CCCC3)ccc21)NCc1cccc(F)c1	none
CCCCC(CC)CN=C(N)NC(N)=NCCCCCCN=C(N)NC(N)=NCC(CC)CCCC (centres undefined)	tim10-1 inh 96.4, TIM10 inh 94.1, NLRP3 yeast inh 96.7, tim23-1 inh 88.1 (no result: NALP1 yeast inh) | NALP3 yeast conf 95.0 | Casp1 ASC ctr 85.7 | NALP3 yeast rt 93.9 | tim10-1 confirm 95.1 | TIM10 conf 95.7 | tim23-1 conf 83.5
Cc1ccc(OCCN(C)C(=O)C2CCC(=O)N(CCCN3CCOCC3)C2)cc1 (centres undefined)	none
CNc1nc(N)c([N+](=O)[O-])c(Nc2cccc(Cl)c2)n1	tim10-1 inh 55.4, TIM10 inh 61.5, NLRP3 yeast inh 60.4, tim23-1 inh 59.3 | NALP3 yeast conf 65.9 | tim10-1 confirm 48.6 | TIM10 conf 66.0 | tim23-1 conf 63.6
CNc1nc(N)c([N+](=O)[O-])c(Nc2cccc(F)c2)n1	tim10-1 inh 52.4, TIM10 inh 66.6, NLRP3 yeast inh 74.6, tim23-1 inh 80.5 | NALP3 yeast conf 86.5 | Casp1 ASC ctr 77.8 | NALP3 yeast rt 56.3 | tim10-1 confirm 48.0 | TIM10 conf 79.2 | tim23-1 conf 79.0
CCCCCCCCCCCCCCCCn1cc[n+](C)c1	tim10-1 inh 93.4, TIM10 inh 66.8!, NALP1 yeast inh 93.6!, NLRP3 yeast inh 61.3, tim23-1 inh 55.5 | NALP3 yeast conf 71.6 | tim10-1 confirm 52.7 | TIM10 conf 58.2 | tim23-1 conf 63.0
O=C(Oc1c(Cl)cc(Cl)c2cccnc12)c1ccco1	tim10-1 inh 65.5, TIM10 inh 70.7, NLRP3 yeast inh 70.6, tim23-1 inh 88.7 | NALP3 yeast conf 83.8 | tim10-1 confirm 47.9 | TIM10 conf 67.0 | tim23-1 conf 72.3
COCCCn1nnnc1SCC(=O)N1c2ccccc2CC1C (centres undefined)	none
COc1ccc(-c2csc(NC(=O)c3ccc(C(C)(C)C)cc3)c2C(=O)O)cc1	tim10-1 inh 84.5, TIM10 inh 73.4, NLRP3 yeast inh 87.0, tim23-1 inh 84.7 (no result: NALP1 yeast inh) | NALP3 yeast conf 85.7 | Casp1 ASC ctr 94.5 | NALP3 yeast rt 86.5 | tim10-1 confirm 83.3 | TIM10 conf 92.3 | tim23-1 conf 89.5
O=C(Nc1cccc(Br)c1)c1cc2ccccc2o1	TIM10 inh 47.0, NLRP3 yeast inh 64.0, tim23-1 inh 52.5 | NALP3 yeast conf 62.3 | Casp1 ASC ctr inactive | NALP3 yeast rt 60.0 | TIM10 conf 48.6 | tim23-1 conf 62.4
O=C(Nc1cccc(S(=O)(=O)N2CCCCCC2)c1)C1CCC1	none (no result: NALP1 yeast inh)
Cc1c(-c2ccccc2)c(=O)oc2cc(O)ccc12	none
O=c1cnn(-c2ccccc2)c(-c2ccccc2)c1	tim10-1 inh 54.2, TIM10 inh 75.6, NLRP3 yeast inh 56.1, tim23-1 inh 65.2 | NALP3 yeast conf 78.6 | Casp1 ASC ctr 58.5 | NALP3 yeast rt 56.1 | tim10-1 confirm 62.2 | TIM10 conf 63.6 | tim23-1 conf 70.1
CC1(C)CC(=O)C=C(c2cccc(Cl)c2O)C1	NLRP3 yeast inh 71.0, tim23-1 inh 59.5 (no result: NALP1 yeast inh) | NALP3 yeast conf 64.7 | Casp1 ASC ctr 75.3 | NALP3 yeast rt 61.6 | tim23-1 conf 53.3
Clc1ccc2c(N/N=C/c3ccccc3Br)ccnc2c1	none
O=C(Nc1ccc2nc3n(c(=O)c2c1)CCCCC3)c1cc([N+](=O)[O-])ccc1F	TIM10 inh 48.0, NLRP3 yeast inh 62.7, tim23-1 inh 67.6 | NALP3 yeast conf 80.1 | Casp1 ASC ctr 69.2 | NALP3 yeast rt 56.2 | TIM10 conf 46.5 | tim23-1 conf 54.9
Cc1cccc(NC(=O)c2cc3ccccc3o2)c1	NLRP3 yeast inh 54.1, tim23-1 inh 53.7 | NALP3 yeast conf 72.0 | Casp1 ASC ctr 58.8 | NALP3 yeast rt 52.5 | tim23-1 conf 41.1
O=C(Oc1c(Cl)cc(Cl)c2cccnc12)c1cccs1	tim10-1 inh 44.4, TIM10 inh 64.5, NLRP3 yeast inh 60.8, tim23-1 inh 55.9 | NALP3 yeast conf 69.9 | Casp1 ASC ctr 82.9 | NALP3 yeast rt 80.7 | tim10-1 confirm 47.6 | TIM10 conf 57.4 | tim23-1 conf 62.3
CCS(=O)(=O)N1CCC(C(=O)Nc2ccccc2OC)CC1	none
